29 compounds from PubChem BioAssay (EPA / NIEHS) can be followed below.

A short description of assay [1]: ATG_PBREM_CIS: Attagene CIS-FACTORIAL HepG2 Assay for human Phenobarbital-responsive Enhancer Module (PBREM) (AID 2282955). Conditions: HepG2 PBREM cis-reporter, Attagene multiplexed transcription; actives raise or lower the signal. The gist of the method: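 Endogenous transcription factors in human liver HepG2 cells drive a PBREM cis-element reporter, whose transcript level after 24 h treatment is quantified by RT-PCR with capillary electrophoresis; activity fitted in both directions against DMSO.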

A short description of assay [2]: ATG_PXRE_CIS: Attagene CIS-FACTORIAL HepG2 Assay for human Pregnane X Receptor Element (PXRE) (AID 2282957). Conditions: HepG2 Attagene CIS-FACTORIAL PXRE reporter, mRNA; actives raise or lower the signal. In outline:
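HepG2 cells transiently transfected with cis-element-driven multiplexed reporter units; after 24 h chemical exposure, reporter mRNA measured by RT-PCR, 6-FAM labelling, HpaI digestion and capillary electrophoresis. Bidirectional fitting relative to DMSO.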

The nature of assay [3]: ATG_PPRE_CIS: Attagene CIS-FACTORIAL HepG2 Assay for human Peroxisome Proliferator-activated Response Element (PPRE) (AID 2282958). Conditions: HepG2 PPRE cis-element reporter, Attagene transcription factor profiling; actives raise or lower the signal. The gist of the method:
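HepG2, transient MRTU transfection (cis promoter elements, endogenous TFs). 24 h dosing. RNA → oligo(dT) RT → PCR → 6-FAM primer extension → HpaI digest → CE. Bidirectional fit vs DMSO.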

The nature of assay [4]: ATG_RORE_CIS: Attagene CIS-FACTORIAL HepG2 Assay for human RAR-related Orphan Receptor Element (RORE) (AID 2282959). To be noted: HepG2 Attagene cis-factorial RORE reporter, mRNA; actives raise or lower the signal. In outline: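 Transient MRTU transfection of human HepG2 liver cells (FuGene 6); 24 h compound exposure; TriZol RNA, oligo(dT) RT, PCR, FAM labeling, HpaI cut, CE fragment analysis. DMSO = negative control/baseline.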

Assay [5] can be described thus: ATG_Sox_CIS: Attagene CIS-FACTORIAL HepG2 Assay for human SRY-box transcription factor (SOX) (AID 2282960). To be noted: HepG2 Attagene cis-factorial SOX reporter, mRNA; actives raise or lower the signal. In outline: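 Endogenous factor activity in human liver HepG2 cells carrying transfected cis-regulated reporter units. RNA taken 24 h post-dose, reverse-transcribed, PCR-amplified and sized by capillary electrophoresis. Gain or loss of signal fitted relative to DMSO.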

Assay [6] concerns the target Transcription factor Sp1 (Homo sapiens) (UniProt P08047). Description: ATG_Sp1_CIS: Attagene CIS-FACTORIAL HepG2 Assay for human Specificity Protein 1 (Sp1) (AID 2282961). Conditions: HepG2 Sp1 cis-reporter transcription, actives raise or lower the signal. In outline: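 Transient MRTU-transfected HepG2, 24 h compound exposure. Total RNA → oligo(dT) RT → PCR of reporter → 6-FAM primer extension → HpaI digest → CE. Endpoint fitted both directions vs DMSO.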

A short description of assay [7]: ATG_SREBP_CIS: Attagene CIS-FACTORIAL HepG2 Assay for human Sterol Regulatory Element Binding (SREBP) (AID 2282962). To be noted: HepG2 Attagene cis-factorial SREBP reporter, mRNA; actives raise or lower the signal. The gist of the method:
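HepG2 cells transiently transfected with multiplexed cis-element reporter units report endogenous transcription factor activity. After 24 h of chemical exposure, reporter mRNA was quantified by RT-PCR, 6-FAM labelling, HpaI digestion and capillary electrophoresis; bidirectional fits used DMSO as baseline.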

The target of assay [8] is Signal transducer and activator of transcription 3 (Homo sapiens) (UniProt P40763). Description: ATG_STAT3_CIS: Attagene CIS-FACTORIAL HepG2 Assay for human Signal Transducer and Activator of Transcription 3 (STAT3) (AID 2282963). Conditions: HepG2, Attagene cis-factorial STAT3 reporter transcription; actives raise or lower the signal. The gist of the method: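 Transcript-level reporter assay. HepG2 transient MRTU transfection, 24 h exposure, fluorescence detection after RT-PCR and CE; DMSO baseline.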

Assay [9] can be described thus: ATG_TA_CIS: Attagene CIS-FACTORIAL HepG2 Assay for human TA Basal Promoter (AID 2282964). To be noted: HepG2 Attagene CIS-factorial TA basal promoter reporter; actives raise or lower the signal. The gist of the method:
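Read-out: fluorescent reporter-transcript fragments resolved by capillary electrophoresis after RT-PCR and HpaI digestion. Source: HepG2 cells carrying transiently transfected multi-reporter cis constructs, treated 24 h. Endpoint fitted bidirectionally relative to DMSO.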

Calls of active or inactive are those of the source. Rule for the calls: active = hit-call score of the fitted dose curve at least 0.9, where 1 is the maximum; inactive = score below 0.9.

Signal transducer and activator of transcription 3 (Homo sapiens), sequence (P40763 whole entry, looked up): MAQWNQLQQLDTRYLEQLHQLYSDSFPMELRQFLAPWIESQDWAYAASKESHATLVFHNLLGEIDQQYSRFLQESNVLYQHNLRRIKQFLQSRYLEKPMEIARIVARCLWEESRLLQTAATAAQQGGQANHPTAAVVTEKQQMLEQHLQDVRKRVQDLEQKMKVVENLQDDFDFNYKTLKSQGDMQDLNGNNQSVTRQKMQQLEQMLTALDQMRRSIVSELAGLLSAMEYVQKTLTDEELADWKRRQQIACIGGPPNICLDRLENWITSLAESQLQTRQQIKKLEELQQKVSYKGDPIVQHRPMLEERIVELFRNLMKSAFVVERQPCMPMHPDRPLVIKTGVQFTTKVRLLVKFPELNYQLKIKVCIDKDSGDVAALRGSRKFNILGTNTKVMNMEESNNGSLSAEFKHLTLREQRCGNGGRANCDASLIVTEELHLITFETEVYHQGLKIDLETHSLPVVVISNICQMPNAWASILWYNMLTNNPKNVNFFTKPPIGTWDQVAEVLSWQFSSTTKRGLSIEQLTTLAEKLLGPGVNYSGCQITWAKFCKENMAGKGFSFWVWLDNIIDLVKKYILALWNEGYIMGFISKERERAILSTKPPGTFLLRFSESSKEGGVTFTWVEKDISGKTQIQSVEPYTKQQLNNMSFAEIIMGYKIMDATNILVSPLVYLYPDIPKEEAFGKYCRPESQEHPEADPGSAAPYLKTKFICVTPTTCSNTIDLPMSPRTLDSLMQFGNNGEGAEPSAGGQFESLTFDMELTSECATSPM
Transcription factor Sp1 (Homo sapiens), sequence (P08047 whole entry, looked up): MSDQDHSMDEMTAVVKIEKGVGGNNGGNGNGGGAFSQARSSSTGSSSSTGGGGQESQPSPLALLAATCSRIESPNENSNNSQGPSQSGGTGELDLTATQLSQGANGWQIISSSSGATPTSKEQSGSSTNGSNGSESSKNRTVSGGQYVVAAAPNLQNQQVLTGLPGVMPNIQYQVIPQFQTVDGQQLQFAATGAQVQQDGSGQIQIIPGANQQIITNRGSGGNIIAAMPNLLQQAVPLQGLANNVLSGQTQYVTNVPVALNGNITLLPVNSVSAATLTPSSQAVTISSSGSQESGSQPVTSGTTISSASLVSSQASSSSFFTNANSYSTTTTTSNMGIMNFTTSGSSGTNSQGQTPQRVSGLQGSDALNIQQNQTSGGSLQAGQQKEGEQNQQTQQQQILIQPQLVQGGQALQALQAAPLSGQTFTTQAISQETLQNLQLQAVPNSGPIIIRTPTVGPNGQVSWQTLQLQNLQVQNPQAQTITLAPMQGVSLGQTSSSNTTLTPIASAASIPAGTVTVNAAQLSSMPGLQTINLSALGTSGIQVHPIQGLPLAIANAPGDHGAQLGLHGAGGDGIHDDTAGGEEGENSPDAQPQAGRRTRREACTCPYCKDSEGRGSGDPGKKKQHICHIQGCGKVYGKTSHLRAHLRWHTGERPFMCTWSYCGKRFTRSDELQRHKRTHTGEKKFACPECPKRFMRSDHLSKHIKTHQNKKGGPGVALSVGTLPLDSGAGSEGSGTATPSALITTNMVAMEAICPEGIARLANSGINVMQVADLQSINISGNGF

For `CNS(=O)(=O)C(F)(F)C(F)(F)C(F)(F)C(F)(F)C(F)(F)C(F)(F)C(F)(F)C(F)(F)F`, the outcome in assay [1], in [3], in [4], in [5], in assay [6] and in assay [7] was inactive. Also, the call in [8] and in assay [9] was inactive. For the same compound, the AC50 (usually the midpoint of the concentration-response curve, whichever way the signal moves) in [2] was 10.4 µM (active).
On to `FC(F)(F)C(F)(F)C(F)(F)CC1CO1` (centres undefined), for which the outcome in assay [1], in [2], in [3], in assay [4], in [5] and in [7] was inactive. Also, the result in assay [8] and in assay [9] was inactive.
With `O=c1[nH]cccc1O`, the result in assay [1], in [2], in assay [3], in assay [4], in [5] and in assay [6] was inactive. Further, the compound was called inactive in assay [7], in assay [8] and in assay [9].
Turning to `CC(C)Nc1ccc(NC(C)C)c2c1C(=O)c1ccccc1C2=O`, the result in assay [1], in assay [3], in assay [4], in assay [5], in assay [7] and in assay [9] was inactive. Also, the AC50 in [2] is 0.21 µM (active).
Regarding `CC(C)OC=O`, the outcome in assay [1], in assay [2], in assay [3], in assay [4], in assay [5] and in [6] was inactive. Further, the outcome in assay [7] and in assay [9] was inactive.
Regarding `N#Cc1ccccc1O`, the outcome in [1], in [2], in [3], in assay [4], in assay [5] and in assay [6] was inactive. For the same compound, the compound was called inactive in [7] and in [9].
`OCCCCC(F)(F)C(F)(F)C(F)(F)C(F)(F)F`: the result in assay [1], in [2], in [3], in assay [4], in assay [5] and in [6] was inactive. Moreover, the outcome in assay [7], in [8] and in [9] was inactive.
For `Oc1ccc(C2(c3ccc(O)c(C4CCCCC4)c3)CCCCC2)cc1C1CCCCC1`, the AC50 in [1] is 8.53 µM (active); in assay [2], 0.175 µM (active); in assay [5] it was 7.42 µM (active); in assay [7], 27 µM (active). In addition, the result in assay [3], in assay [4] and in assay [9] was inactive.
On to `Brc1nc2ccccc2s1`, for which the result in assay [1], in [2], in [4], in assay [5], in assay [6] and in assay [7] was inactive. The outcome in assay [8] and in assay [9] was inactive. Further, the AC50 in assay [3] is 18.1 µM (active).
In the case of `CC1=CCC2C(=O)OC(=O)C2C1` (centres undefined), the outcome in assay [1], in assay [3], in assay [4], in [5], in assay [6] and in assay [7] was inactive. Besides, the compound was called inactive in assay [8] and in assay [9].
On to `CC(=O)c1ccccc1N`, for which the result in assay [1], in assay [2], in [3], in assay [4], in [5] and in [6] was inactive. Moreover, the compound was called inactive in assay [7] and in assay [9].
Regarding `CCN(CC)c1ccc(N=Nc2ccccc2)cc1`, the AC50 in assay [1] is 8.89 µM (active); in assay [3] it was 4.8 µM (active); in [4], 8.12 µM (active); in assay [8] it was 27.6 µM (active). Also, the compound was called inactive in assay [5], in [6], in assay [7] and in assay [9].
For the compound `C[C@]12CC[C@H]3C(=CCc4cc(O)ccc43)[C@@H]1CCC2=O`, the result in assay [1], in assay [3], in assay [4], in assay [5], in [7] and in assay [8] was inactive. Also, in [9], the compound was classed as inactive. Further, the AC50 in [2] is 26.6 µM (active).
As to `C[Si](Cl)(Cl)CCC(F)(F)C(F)(F)C(F)(F)C(F)(F)C(F)(F)C(F)(F)F`, the result in [1], in assay [2], in [3], in [4], in assay [5] and in assay [6] was inactive. In addition, the compound was classed as inactive in assay [7], in assay [8] and in assay [9].
With `CO[Si](C)(CCC(F)(F)C(F)(F)C(F)(F)C(F)(F)C(F)(F)C(F)(F)F)OC`, the result in assay [1], in assay [2], in assay [3], in assay [4], in [5] and in assay [6] was inactive. Besides, the call in [7] and in assay [9] was inactive.
Take `NCC(F)(F)C(F)(F)C(F)(F)C(F)(F)C(F)(F)C(F)(F)C(F)(F)C(F)(F)F`: the outcome in assay [1], in [2], in assay [3], in [4], in assay [5] and in assay [6] was inactive. Moreover, the call in assay [7] and in assay [9] was inactive.
Turning to `CCC(=O)OC(C)c1ccccc1` (centres undefined), the result in [1], in assay [3], in assay [4], in assay [5], in assay [6] and in assay [7] was inactive. The call in assay [8] and in [9] was inactive.
`O=C(Cl)C(F)(F)C(F)(F)C(F)(F)C(F)(F)C(F)(F)C(F)(F)C(F)(F)F`: the outcome in [1], in assay [4], in assay [5], in assay [6], in assay [7] and in [9] was inactive. The concentration at half-maximal activity (AC50) in [3] was 69.5 µM (active).
Consider `C=CC(=O)OCC(F)(F)C(F)(F)C(F)(F)COC(=O)C=C`, for which the result in assay [1], in assay [3], in assay [4], in assay [7], in [8] and in assay [9] was inactive. In addition, the AC50 in assay [5] was 29.1 µM (active).
For the compound `COCCC(=O)OC`, the result in assay [1], in assay [2], in assay [3], in assay [4], in assay [5] and in [6] was inactive. Also, the compound was called inactive in assay [7] and in assay [9].
As to `O=C(F)C1(F)C(F)(F)C(F)(F)C(F)(F)C(F)(F)C1(F)F`, the result in assay [1], in assay [2], in assay [3], in assay [4], in [5] and in assay [6] was inactive. Besides, the call in assay [7], in [8] and in assay [9] was inactive.
In the case of `CCC/C=C/CO`, the result in assay [1], in assay [2], in assay [3], in [4], in assay [5] and in assay [6] was inactive. The outcome in assay [7], in [8] and in [9] was inactive.
`CC(C)(C)c1cc(CCC(=O)OCC(COC(=O)CCc2cc(C(C)(C)C)c(O)c(C(C)(C)C)c2)(COC(=O)CCc2cc(C(C)(C)C)c(O)c(C(C)(C)C)c2)COC(=O)CCc2cc(C(C)(C)C)c(O)c(C(C)(C)C)c2)cc(C(C)(C)C)c1O`: the result in [1], in assay [3], in assay [4], in assay [5], in assay [6] and in assay [7] was inactive. Besides, the result in assay [9] was inactive. Moreover, the concentration at half-maximal activity (AC50) in [2] was 21.3 µM (active).
In the case of `CCN(CC)c1ccc2c(c1)Oc1cc(N(CC)CC)ccc1C21OC(=O)c2ccccc21`, the outcome in assay [1], in assay [3], in assay [4], in [5], in assay [6] and in [8] was inactive. Further, the result in [9] was inactive. The AC50 is 1.04 µM (active) in assay [2] and 17.6 µM (active) in assay [7].
On to `N#CCCOCCC#N`, for which the outcome in assay [1], in [3], in assay [4], in assay [5], in assay [6] and in assay [7] was inactive. In addition, the compound was called inactive in [8] and in [9].
In the case of `CSc1ccc(O)cc1C`, the result in assay [1], in assay [3], in assay [4], in assay [5], in assay [7] and in [8] was inactive. For the same compound, the result in assay [9] was inactive. Further, the concentration at half-maximal activity (AC50) in assay [2] is 44.3 µM (active).
Regarding `Cc1ccc([N+](=O)[O-])c(C)c1`, the outcome in assay [1], in assay [2], in assay [3], in assay [4], in [5] and in assay [6] was inactive. Also, the outcome in assay [7], in [8] and in assay [9] was inactive.
Regarding `CCCCCCCCCCCCCC[P+](CCCC)(CCCC)CCCC`, the result in assay [1], in [2], in assay [3], in assay [4], in assay [5] and in [8] was inactive. For the same compound, the call in assay [9] was inactive. The half-maximal activity concentration (AC50) in assay [6] was 0.969 µM (active); in assay [7], 1.24 µM (active).
As to `CCC(Cc1c(I)cc(I)c(N)c1I)C(=O)O` (centres undefined), the outcome in [1], in [4], in [8] and in assay [9] was inactive. For the same compound, the AC50 in [2] was 151 µM (active); in assay [3], 39.7 µM (active); in assay [5], 137 µM (active); in assay [6] it was 88.5 µM (active); in assay [7], 24.1 µM (active).
